# Shown are actives, neighbours in structure and some others; about 3% of the full set was active somewhere.
# ClpP mod = qHTS Assay for Activators of ClpP. ATP-dependent Clp protease proteolytic subunit (Bacillus subtilis (strain 168)), P80244. purified B. subtilis ClpP, FRET peptide cleavage, 20 min. Potency, µM (highest dose often 57.5 µM), for the others: at the top dose activity change, negative = active. actives 1.9% (n = 340,000); active = well fitted falling curve with a large enough effect; inconclusive = small, poorly fitted or top-dose-only effect; inactive = no such curve, though single readings can be large or run the other way; also: potency is read from the fitted curve at half-maximal effect; the source files actives as falling curves though it sought activators and does not explain the sign; nearly all actives have a fitted effect of over 65% in size
#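 ClpP 10 microg/mL final, pH 8 Tris/KCl buffer with BSA, glycerol, Tween-20; compound pinned in; FRET-FV substrate; RT 20 min; Ex320/Em430; ΔFRET vs ADEP 5.8 microM, DMSO, no enzyme.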
# 12-LOX inh = ALOX12 (human) lipoxygenase inhibition; AID 1671190; P18054; purified 12hLO, xylenol orange hydroperoxide absorbance; actives 1.1% (n = 580,000); Potency, µM (titrated, usually from 108 µM), for the others: top-dose activity change, negative = inhibition, usual class: inhibitors; active = well fitted inhibition curve with a large enough effect; inconclusive = small, poorly fitted or top-dose-only effect, or another doubt; inactive = no such curve, though single readings can be large or run the other way; also: potency is read from the fitted curve at half-maximal effect; % is scaled to controls: 0 for no effect and ±100 for the full control effect
#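 Purified human 12hLO at 150 nM in 25 mM Hepes, 0.01% Triton X-100, pH 7.0, preincubated 15 min at room temperature with compound. Reaction started with 40 uM arachidonic acid, 30 min at room temperature. Hydroperoxide measured by Fe-xylenol orange, 573/405 nm absorbance ratio.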
# KCNH2 WT inh = blocks the wildtype human KCNH2 potassium channel; U2OS, BacMam KCNH2, thallium flux FluxOr; hits give low values; AID 720551; activity change, % at 1.84 µM; actives 0.37% (n = 340,000);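 active = maximum activity change below -70%; inconclusive = maximum activity change between -70% and -50%; inactive = maximum activity change above -50%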; also: % is scaled to controls: 0 for no effect and ±100 for the full control effect
# Target sequence (Q12809 whole entry, looked up): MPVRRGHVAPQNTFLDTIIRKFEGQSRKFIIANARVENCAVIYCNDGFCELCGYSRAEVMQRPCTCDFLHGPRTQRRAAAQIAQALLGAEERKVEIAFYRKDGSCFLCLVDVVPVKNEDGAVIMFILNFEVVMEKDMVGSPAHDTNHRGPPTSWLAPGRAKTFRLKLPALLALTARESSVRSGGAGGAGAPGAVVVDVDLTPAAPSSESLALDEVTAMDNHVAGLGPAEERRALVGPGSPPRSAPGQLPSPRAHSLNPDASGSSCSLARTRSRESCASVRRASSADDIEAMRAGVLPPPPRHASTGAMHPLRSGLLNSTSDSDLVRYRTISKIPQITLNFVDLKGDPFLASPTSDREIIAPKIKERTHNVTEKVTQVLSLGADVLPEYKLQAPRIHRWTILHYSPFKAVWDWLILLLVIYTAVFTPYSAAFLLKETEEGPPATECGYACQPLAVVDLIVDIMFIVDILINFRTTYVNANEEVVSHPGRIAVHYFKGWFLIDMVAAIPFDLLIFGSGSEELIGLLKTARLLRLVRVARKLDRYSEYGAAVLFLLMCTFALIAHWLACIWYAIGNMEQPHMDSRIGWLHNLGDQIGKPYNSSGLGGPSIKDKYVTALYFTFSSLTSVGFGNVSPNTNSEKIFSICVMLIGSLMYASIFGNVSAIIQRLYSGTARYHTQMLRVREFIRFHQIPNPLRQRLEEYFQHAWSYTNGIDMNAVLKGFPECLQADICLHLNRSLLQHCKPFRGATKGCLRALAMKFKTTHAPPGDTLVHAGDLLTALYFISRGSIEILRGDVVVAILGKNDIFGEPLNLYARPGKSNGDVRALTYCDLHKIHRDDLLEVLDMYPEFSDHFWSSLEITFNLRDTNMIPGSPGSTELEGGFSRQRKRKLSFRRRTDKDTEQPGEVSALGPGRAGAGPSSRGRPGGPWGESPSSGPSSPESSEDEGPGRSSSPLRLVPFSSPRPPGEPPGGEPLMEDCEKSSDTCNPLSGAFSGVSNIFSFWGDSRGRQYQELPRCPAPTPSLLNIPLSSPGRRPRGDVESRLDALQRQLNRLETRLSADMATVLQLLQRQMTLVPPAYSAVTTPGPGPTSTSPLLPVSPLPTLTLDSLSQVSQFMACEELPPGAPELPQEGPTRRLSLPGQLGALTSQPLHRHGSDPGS
#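 U2OS cells were transduced with wild-type KCNH2 virus (2.03 x 10^8 / mL) for 4 h at room temperature, then cultured overnight at 37 C. Thallium flux was read with FluxOr dye. Rate constants were normalized to DMSO controls.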
# LDHA inh = LDHA (human) enzyme inhibition; actives 0.15% (n = 480,000); P00338; purified LDHA, NADH/diaphorase-resazurin fluorescence; hits give low values; activity change, % (values are at about 110 or 230 µM); AID 1347041; in the data active = activity change below about -30%; inconclusive = mostly about -25% to -30%;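 also: plate controls were DMSO wells for no effect and wells without enzyme for full effect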
#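 Enzyme activity of human lactate dehydrogenase 5 (2 nM; 0.06 mM NADH, 0.2 mM pyruvate, 5 min, RT) is measured via a resazurin/diaphorase fluorescence readout of residual NADH.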
# KCNH2 3.1 block = KCNH2 3.1 (human) potassium channel inhibition; U2OS KCNH2 3.1, thallium flux FluxOr; hits give low values; activity change, % (tested at about 1.8 µM); actives 0.95% (n = 340,000);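 active = maximum activity change below -70%; inconclusive = maximum activity change from -70% to -50%; inactive = maximum activity change above -50%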;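 also: thallium influx rate constant from kinetic fluorescence after stimulation buffer; % is scaled to controls: 0 for no effect and ±100 for the full control effect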
#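 Thallium flux read-out: FluxOr dye with Red40 quencher in HBSS/HEPES, 45 min at RT. Rate constants from kinetic reads were normalized to positive and negative DMSO controls. Cells: U2OS virally expressing the 3.1 isoform.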
# BCR signal inh = blocks chronic active B-cell receptor signaling. Potency, µM (titrated, usually from 46.1 µM), for the others: top-dose activity change, negative = inhibition, most hits filed as inhibitors. actives 0.05% (n = 340,000). ABC-DLBCL IkBa-CBG/CBR reporter, luminescence ratio, 4 h; active = well fitted inhibition curve with a large enough effect in the signal ratio, with a control signal flat, not every such curve was filed as active; inconclusive = small, poorly fitted or top-dose-only effect, or effect the other way, or a change in a side signal; the % refers to the signal ratio;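 also: potency is read from the fitted curve at half-maximal effect; plate controls were basal doxycycline-induced cells for no effect and cells given 10 µM MG132 for full effect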
#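 Cell line TMD8 (human ABC DLBCL), stably expressing tet-inducible CBG68-IkBa fusion and CBR; IMDM/0.5% FBS; cpd up to 46 uM; dox induction, 4 h, 37C/5% CO2; dual luminescence; green/red ratio; MG132 control.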
# An asterisk follows results filed as active; u = inconclusive; x = no result given; + = active, no number; [ ] = remark or other dose.
SMILES,ClpP mod,12-LOX inh,KCNH2 WT inh,LDHA inh,KCNH2 3.1 block,BCR signal inh
Fc1ccc(N/N=C/c2ccc(N3CCOCC3)cc2)c(F)c1,35µM*,u,-32,3,-7,u
C=C(C)C[C@H]1CC=C[C@H](CC(=C)C)[N+]1(C)C,x,18µM*,x,7,x,x
O=C1OC2(c3ccc(O)cc3Oc3cc(O)ccc32)c2ccccc21,x,-12%[22.9 µM],x,x,x,x
COc1cc(C2CC(=O)Nc3c2ncn3-c2cccc(C(F)(F)F)c2)cc2c1OCO2 (centres undefined),x,u,x,33,x,x
Cc1ccc(CNC(=O)c2ccc(Cn3c(SCc4ccc(F)cc4)nc4cccnc43)cc2)o1,28µM*,-3%,x,1,x,x
CC(=O)NS(=O)(=O)c1ccc(NC(=O)c2ccc(NC(=O)c3cccs3)cc2)cc1,0%,-4%,-228*,-10,-163*,0%
CC(NS(=O)(=O)c1cccc2nsnc12)c1ccccc1 (centres undefined),x,-35%,x,2,x,x
COc1cc(OC)c(CN2CCC(CO)(CCOc3ccccc3)CC2)c(OC)c1,x,0%,-105*,-1,x,0%
Cc1cc(NS(=O)(=O)c2ccc(NC(=S)NC(=O)c3ccc(Cl)cc3Cl)cc2)no1,2%,32µM*,-2,0,16,x
COc1cccc(-c2cc3c(=O)n(CCNC(=O)Cc4cccs4)ccn3n2)c1,x,20%,x,x,x,x
COC[C@H]1NC(=O)CC[C@H]1C(=O)Nc1cccc(OC)c1,x,68%,x,x,x,x
Cc1cc(NC(=O)CN2CCC(n3nnc4cc(C(F)(F)F)ccc43)CC2)no1,0%,2%[57.4 µM],12,-4,-24,-2%
COc1ccccc1C(=O)Oc1ccc2c(=O)c(-c3ccccc3OC)c(C)oc2c1,x,-28%,x,-4,x,x
N#Cc1ccc(NC(=O)N2CCN(Cc3nc(-c4ccc(Cl)cc4)no3)CC2)cc1,x,u,x,-2,x,x
CSc1ccccc1NC(=O)CN(C)CC(=O)Nc1ccccc1F,-5%,7%,-3,-31*,15,-1%
CN1Cc2cccn2CC1CNC(=O)c1ccco1 (centres undefined),x,51%,x,x,x,x
COc1ccc(CNC(=O)c2cc3c(=O)n(C)c4ccccc4c3n2C)cc1,-10%,-12%,x,-1,x,x
C=CCOc1ccc2c(CC)cc(=O)oc2c1C,25µM*,11%,-11,-4,-15,u
CC(C)(C)c1ccc(-c2noc(CNC(=O)CN3C(=O)CNC3=O)n2)cc1,x,27%,x,x,x,x
O=C(c1ccc(Cl)cc1)C1CCCN(Cc2cccn2-c2ccccn2)C1 (centres undefined),0%,-4%,-109*,-4,-105*,u
Cc1nc(SC(C)C(=O)NCCC2=CCCCC2)nc(C)c1C (centres undefined),x,3%,x,0,x,x
COc1ccc(S(=O)(=O)Oc2ccc3c(c2)O/C(=C\c2cccc(C)c2)C3=O)cc1,x,-12%,x,-2,x,x
O=C1NN(c2ccc(Cl)cc2)C(=O)/C1=C\c1ccc(-c2cccc(C(=O)O)c2)o1,x,40µM*,-4,2,4,14%
CCCCNc1c(-c2cccc(-c3cc(C(C)=O)cs3)c2)nc2cc(C)ccn12,-9%,-8%,-19,0,-71*,u
O=c1cc(-c2ccccc2)[nH]c2ccc(F)cc12,-18%,-2%,-12,-4,-98*,u
SMILES,ClpP mod,12-LOX inh,KCNH2 WT inh,LDHA inh,KCNH2 3.1 block,BCR signal inh
COc1c(N2CCN(C(=S)Nc3ccccc3)C(C)C2)c(F)cc2c(=O)c(C(=O)O)cn(C3CC3)c12 (centres undefined),x,x,x,x,x,15%
OC(COC(c1ccc(Cl)cc1)c1ccc(Cl)cc1)CN1CCN(c2ccccn2)CC1 (centres undefined),x,u,+,-4,-99*,u
O=C(NC1CCN(Cc2ccccc2)CC1)C(F)(F)F,x,48%,x,4,x,x
CCN(CC)CCn1c2ccccc2c2cnc(N)c(C#N)c21,14µM*,-19%,-4,-4,-8,u
CC(Oc1ccccc1F)C(=O)Nc1ccc(-c2nc3ccccc3s2)cc1 (centres undefined),3.2µM*,-2%,x,-5,x,x
Fc1ccc(N/N=C/c2ccc(Cl)cc2Cl)c(F)c1,x,u,x,3,x,x
O=C(Nc1ccc(N2CCOCC2)c(S(=O)(=O)Nc2ccc(Cl)cc2)c1)c1ccc(=O)[nH]n1,-3%,u,-6,3,-42,-9%
COc1ccccc1OC(C)C(=O)NC1CCCC1 (centres undefined),x,0%,x,0,x,x
CC(=O)N1CCC(C(=O)N2CCN(c3cccc(Cl)c3)CC2)CC1,x,0%,x,4,x,x
CCS(=O)(=O)c1ccc(Cc2ccc(S(=O)(=O)CC)cc2)cc1,x,8.9µM*,x,-4,x,x
Cc1ccc(-c2nc3ccc(C)cn3c2Cc2ccsc2)cc1,4%,u,x,0,x,x
COCc1ccc(C(=O)NC(C)c2ccc(F)cc2)cc1 (centres undefined),x,u,x,5,x,x
N=c1c2c(-c3ccccc3)c(-c3ccccc3)n(Cc3ccco3)c2ncn1CCCN1CCOCC1,x,-17%,-4,0,-78*,-1%
O=C(NCCN1CCC(n2c(=O)[nH]c3ccccc32)CC1)c1ccc(F)cc1,2%,35µM*,x,0,x,x
CCC/C=C/c1ccc(CN2C(C)C(=O)N(Cc3cn(Cc4ccco4)nn3)CCS2(=O)=O)cc1 (centres undefined),1%,u,5,2,-22,x
O=C1Nc2ccccc2CC12CCCN(Cc1ccc(F)cc1)C2 (centres undefined),x,-2%[6.33 µM],x,x,x,x
COc1cc(/C=C2/NC(=O)N(Cc3ccccc3F)C2=O)ccc1Oc1ccc([N+](=O)[O-])cn1,-1%,-23%,4,1,4,0%
O=C(CNC(=O)c1cc(-c2cccs2)on1)NC1CC1,x,7%,x,-2,x,x
O=C1CCC(C(=O)OCc2ccc(F)cc2)=NN1,x,-13%,x,-9,x,x
Cc1ccc(NC(C)C(=O)Nc2sccc2C#N)cc1 (centres undefined),x,u,x,26,x,x
COc1ccc(C)cc1-n1c(-c2ccncc2)n[nH]c1=S,1%,-9%,9,-1,21,5%
CCCC(=O)NC(c1ccc(OC)cc1)c1c(O)ccc2ccccc12 (centres undefined),x,-16%,4,9,-9,u
COc1cc2[nH]c(=O)n(Cc3ccc(C(=O)NCC4CCCO4)cc3)c(=O)c2cc1OC (centres undefined),25µM*,-22%,-10,-10,1,-1%
